High-throughput results from PubChem.
Pin1 inh: qHTS Assay to Find Inhibitors of Pin1; Peptidyl-prolyl cis-trans isomerase NIMA-interacting 1 (Homo sapiens), Q13526; 390,000 compounds, 0.009% hits; Potency, µM (top dose mostly 115 µM), for the others: top-dose activity, negative = inhibition, most hits filed as inhibitors; Pin1 FP peptide displacement, HiFluor488, 10 min; active means well fitted inhibition curve with a large enough effect in the polarisation, with a control signal flat, not every such curve was filed as active; inconclusive means small, poorly fitted or top-dose-only effect, or effect the other way, or a change in a side signal; inactive means no such curve, though single readings can be large or run the other way; the % refers to the polarisation
Target sequence (Q13526 whole entry, looked up): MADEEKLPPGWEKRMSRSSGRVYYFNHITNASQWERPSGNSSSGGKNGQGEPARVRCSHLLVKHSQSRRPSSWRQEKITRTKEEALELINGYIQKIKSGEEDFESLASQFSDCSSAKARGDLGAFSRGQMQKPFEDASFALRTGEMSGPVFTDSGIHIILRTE
Tb PGK inh: qHTS Assay to Find Inhibitors of Phosphoglycerate Kinase | AID 602233, 2012 | PGK/GAPDH coupled, Kinase-Glo luminescence, 60 min | Potency, µM (highest dose often 57.5 µM), for inactives: top-dose activity change, negative = inhibition, most hits filed as inhibitors | 380,000 compounds, 0.043% hits; further: nearly all actives have a fitted effect of over 60% in size
Target sequence (P07378 whole entry, looked up): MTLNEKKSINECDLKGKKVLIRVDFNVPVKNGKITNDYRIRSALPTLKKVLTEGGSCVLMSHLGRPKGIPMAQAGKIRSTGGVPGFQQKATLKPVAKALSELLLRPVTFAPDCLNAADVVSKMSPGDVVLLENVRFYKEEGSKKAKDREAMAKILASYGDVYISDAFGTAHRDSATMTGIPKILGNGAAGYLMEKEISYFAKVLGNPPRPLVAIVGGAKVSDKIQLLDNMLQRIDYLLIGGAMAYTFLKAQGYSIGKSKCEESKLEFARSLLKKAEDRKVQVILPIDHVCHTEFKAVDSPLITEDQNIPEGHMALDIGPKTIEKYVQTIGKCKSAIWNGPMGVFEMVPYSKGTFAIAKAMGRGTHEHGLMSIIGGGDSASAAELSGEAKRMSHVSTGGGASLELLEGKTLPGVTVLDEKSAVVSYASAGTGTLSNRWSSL
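Recombinant glycosomal PGK reaction used 1,3-bisphosphoglycerate generated in-well by GAPDH (100nM final) in 100mM TEA pH 7.6, 5mM MgCl2, 0.01% Tween-20. After 60 minutes at room temperature, ATP was read by Kinase-Glo Plus luminescence end-point.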
GLS inh: qHTS for Inhibitors of Glutaminase (GLS). Potency, µM (highest dose often 45.5 µM), without a hit: at the top dose activity change, negative = inhibition, usual class: inhibitors. GLS enzymatic activity, qHTS titration. 410,000 compounds, 0.21% hits. Glutaminase kidney isoform, mitochondrial (Homo sapiens), O94925
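hKGA; 45 mM KH2PO4 pH 8.2 + 0.02% Tween-20; cpd via pin tool; 1 mM Gln soln; GluOx/HRP/Amplex Red; RT 30 min; fluor. t0 & final.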
VDR inh: Inhibitors of the vitamin D receptor (VDR): qHTS; VDR-SRC2-3 peptide fluorescence polarization, 2 h; Potency, µM, inactives show max response, negative = inhibition, most hits filed as inhibitors; 400,000 compounds, 0.93% hits
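FP read-out; VDR + SRC2-3 coactivator peptide; 23 nl compound by pintool; 2 h RT incubation; reagents held at 4 deg C, protected from light.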
Tb PFK inh: qHTS Assay to Find Inhibitors of T. brucei phosphofructokinase | ATP-dependent 6-phosphofructokinase (Trypanosoma brucei brucei), O15648 | T. brucei PFK, ADP-Glo luminescence | Potency, µM (highest dose often 57.5 µM), for inactives: at the highest dose activity, negative = inhibition, usual class: inhibitors | 330,000 compounds, 0.17% hits | AID 485367, 2010;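 further: 0% = uninhibited 1x PFK enzyme wells and -100% = no-enzyme wells; nearly all actives have a fitted effect of over 60% in size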
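ADP-Glo luminescence quantified ADP after 45 min at room temperature, with 1.25 nM T. brucei PFK, 0.1 mM ATP and 0.5 mM fructose-6-phosphate in pH 8.0 TEA buffer. qHTS titrations up to 57 µM; curves classified by quality.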
An asterisk follows results filed as active; ! = a repeat was not active; [ ] = remark or other dose. Sampled rows, rich in hits. Any-hit rate of the full collection: about 1.1%. Unless noted, the call rests on the fitted dose curve; in most records, active means well fitted curve in the direction sought with a large enough effect; inconclusive means small, poorly fitted or top-dose-only effect, or another doubt; inactive means no such curve, though single readings can be large; an effect the other way counts as inactive or inconclusive. Unless noted, on the % scale 0 is the no-effect control and ±100 the full control effect; potency means the concentration at half of the fitted maximal effect.

Results for NNC(=O)c1n[nH]c2c1CC(C1CCCCC1)CC2 (stereo unspecified) ?
Pin1 inh: 6%; Tb PGK inh: 0%; GLS inh: 9%; VDR inh: -26%; Tb PFK inh: 7%

What do the screens show for `Cc1[nH]n(-c2ccccc2)c(=S)c1C=Nc1ccc([N+](=O)[O-])cc1`?
Pin1 inh: 7%; Tb PGK inh: inactive; GLS inh: -1%; VDR inh: 40µM*; Tb PFK inh: inconclusive

Results for COc1cc(OC)cc(C(=O)NNC(=O)c2ccccn2)c1 ?
Pin1 inh: -1%; Tb PGK inh: 4%; GLS inh: -16%; VDR inh: -3%; Tb PFK inh: 13%

What do the screens show for `CN1CCN(c2ccc(-c3nc(-c4ccccc4)no3)cc2[N+](=O)[O-])CC1`?
Pin1 inh: -5%; Tb PGK inh: 7%; GLS inh: 2%; VDR inh: 8%

How did CN(C)c1ccc(-c2nn3c(-c4ccc(Cl)cc4)nnc3s2)cc1 do in these assays?
Pin1 inh: -9%; Tb PGK inh: -2%; GLS inh: 5%; VDR inh: -18%; Tb PFK inh: -1%

How did CCOc1ccc(NC(=O)Nc2ccc3nsnc3c2)cc1 do in these assays?
Pin1 inh: 2%; Tb PGK inh: 5%; GLS inh: 17%; VDR inh: 2%; Tb PFK inh: 5%

How did Cc1[nH]n(C(N)=S)c(=O)c1C(c1ccccc1)C(C#N)C#N (stereo unspecified) do in these assays?
Pin1 inh: -5%; Tb PGK inh: inactive; GLS inh: 20%; VDR inh: inconclusive; Tb PFK inh: 10%

How did O=C1OC2(c3ccccc31)c1cc(I)c(O)c(I)c1Oc1c2cc(I)c(O)c1I do in these assays?
GLS inh: inconclusive; VDR inh: 4.5µM*; Tb PFK inh: inconclusive

How did CCOc1ccc(CNC(=O)C2CCN(S(=O)(=O)c3cn(C)cn3)CC2)cc1 do in these assays?
Pin1 inh: -7%; Tb PGK inh: -7%; GLS inh: -22%; VDR inh: 0%

How did CN(CCCN1c2ccccc2CCc2ccccc21)CC(=O)c1ccc(Cl)cc1 do in these assays?
GLS inh: -15%; VDR inh: 40µM*

How did COCCN(C(=O)COC(=O)C1CCC(C(C)(C)C)CC1)c1c(N)n(Cc2ccccc2)c(=O)[nH]c1=O (stereo unspecified) do in these assays?
Pin1 inh: 24%; Tb PGK inh: -5%; GLS inh: -2%; VDR inh: 11%; Tb PFK inh: -4%

Results for CCOC(=O)CSC1=C(C#N)C(=O)NC2(CCCCC2)S1 ?
Pin1 inh: 4%; Tb PGK inh: -9%; GLS inh: 13%; VDR inh: 79µM*; Tb PFK inh: inconclusive

What do the screens show for `Cc1cccc(C)c1NC(=O)Cn1nnc(C(=O)NCc2ccc(F)cc2)c1N`?
Pin1 inh: -1%; Tb PGK inh: 9%; GLS inh: -9%; VDR inh: 13%

What do the screens show for `COCCNC(=O)CCc1nnc2ccc(N3CCC(C)CC3)nn12`?
Pin1 inh: -19%; Tb PGK inh: -9%; GLS inh: 0%; VDR inh: 17%; Tb PFK inh: -1%

How did CCC(C)C1NC(=O)C(Cc2ccc(O)cc2)NC(=O)C(N)CSSCC(C(=O)N2CCCC2C(=O)NC(CC(C)C)C(=O)NCC(N)=O)NC(=O)C(CC(N)=O)NC(=O)C(CCC(N)=O)NC1=O (stereo unspecified) do in these assays?
GLS inh: 11%; VDR inh: 13µM*!

What do the screens show for `CC(C)CCN1C(=O)c2ccc(C(=O)Nc3ccc(Br)cc3C(=O)O)cc2C1=O`?
Pin1 inh: inconclusive; Tb PGK inh: -16%; GLS inh: 1%; VDR inh: 79µM*; Tb PFK inh: -3%

What do the screens show for `COc1ccccc1N(C(=O)CCl)c1cn(C(C)=O)c2ccccc12`?
Pin1 inh: 0%; Tb PGK inh: 5%; GLS inh: 3%; VDR inh: 6%; Tb PFK inh: 0%

How did CC(=O)NCCNc1ncnc2ccc(-c3ccoc3)cc12 do in these assays?
VDR inh: 40µM*

Results for CC1(C)CC(=O)C(C(c2ccc(F)cc2)C2C(=O)CC(C)(C)CC2=O)C(=O)C1 ?
Pin1 inh: -4%; Tb PGK inh: inactive; GLS inh: -1%; VDR inh: -7%; Tb PFK inh: 2%

What do the screens show for `COc1ccc(S(=O)(=O)N=C2C=C(C)C(=O)C(C)=C2)cc1`?
Pin1 inh: -1%; Tb PGK inh: 0%; GLS inh: 46%; VDR inh: -1%; Tb PFK inh: 1%

Results for O=C1/C(=C/c2ccncc2)CCc2ccccc21 ?
Pin1 inh: 2%; Tb PGK inh: -19%; GLS inh: -13%; VDR inh: inconclusive; Tb PFK inh: -25%

Results for O=[N+]([O-])c1ccc(N2CCN(c3ccc(O)cc3)CC2)cn1 ?
Pin1 inh: 1%; Tb PGK inh: -1%; GLS inh: 10µM*; VDR inh: 11%; Tb PFK inh: -17%

How did C=CC(C1=CC(=O)C(OC)=CC1=O)c1ccccc1 (stereo unspecified) do in these assays?
VDR inh: 8.9µM*

What do the screens show for `N#Cc1ccc(CN2CC3(CCN(C(=O)c4cc(C(F)(F)F)cc(C(F)(F)F)c4)CC3)C2)cc1`?
VDR inh: 0%

How did COc1cc(OC)c(OC)cc1/C=C1\Oc2cc(OCC(=O)N3Cc4ccccc4C[C@H]3C(=O)O)ccc2C1=O do in these assays?
Pin1 inh: inconclusive; Tb PGK inh: -4%; GLS inh: inconclusive; VDR inh: -3%; Tb PFK inh: 12µM*

How did C=C1C(=O)O[C@@H]2[C@H]3O[C@]3(C)CCC=C(C)CC[C@@H]12 do in these assays?
VDR inh: 35µM*!

Results for CCCCCCCOc1ccc(C2(C)NC(=O)NC2=O)cc1 (stereo unspecified) ?
Pin1 inh: inconclusive; Tb PGK inh: -8%; GLS inh: -14%; VDR inh: -3%; Tb PFK inh: -5%

What do the screens show for `COC(=O)C1=C(C(=O)OC)C(c2ccccc2O)c2sc(=O)[nH]c2S1` (stereo unspecified)?
Pin1 inh: -18%; Tb PGK inh: -4%; GLS inh: inconclusive; VDR inh: 20µM*; Tb PFK inh: 17%
